This is part of a sample that, as a whole, favours compounds with a hit. Of some 79,000 tested, about 15% had one in any assay. The source made the active and inactive calls. No stated cut-off is given here; in the data, active means growth inhibition above about 70%; inactive means the rest.

This note sets out measurements from PubChem BioAssay (NCI).

The nature of the experiment: NCI Yeast Anticancer Drug Screen. Data for the rad50 strain (AID 155).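 Further: 0% = growth of vehicle-only cultures of the same strain.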 Particulars: S. cerevisiae rad50 strain growth inhibition; at 5.0 µM (retest, dose inferred, filed as 0.5); stronger effect = higher value. In short, it runs like this:
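Compounds were tested on a yeast strain with an engineered DNA damage repair alteration; the reported value is growth inhibition normalised to vehicle treatment.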
As for `COC(=O)[C@H]1O[C@H]1c1ccncc1`, the growth inhibition was 0% (inactive).
The value for `O=[N+]([O-])c1ccc(NSc2ccccc2)cc1` was -14% (inactive); that for `OCCOCCO[P+]1(OCCOCCO)n2c3ccc2C(c2ccccc2)=C2C=CC(=N2)C(c2ccccc2)=c2ccc(n21)=C(c1ccccc1)C1=NC(=C3c2ccccc2)C=C1` was 99% (active); that for `NCCSC1(O)C(=O)c2ccccc2-c2ccccc21` (stereo not given) was 6% (inactive).
In the case of `C/C=C(\C)C(=O)O[C@@H]1CC(C)(C)CC2C3=CCC4[C@]56CC[C@](O)(OC5)C(C)(C)C6CC[C@@]4(C)C3(C)CC[C@]21C(=O)O` (stereo not given in full) it was 53% (inactive); in that of `CSC(=S)NN=C1CCCCC1`, 59% (inactive); in that of `O=C1c2ccccc2C(O)(C#Cc2ccccc2)c2cnccc21` (stereo not given), -6% (inactive).
The value for `CCCCCC(CCCCC)C(=O)O` was 0% (inactive); that for `CC(C)(N=Nc1ccc([N+](=O)[O-])cc1)[N+](=O)[O-]` was 26% (inactive); that for `CCCCCCCCCCCCCC(=O)N1CCOCC1` was 0% (inactive).
`CCOc1ccccc1-c1nc2c(s1)C(=O)c1ccccc1C2=O`: the growth inhibition was 87% (active).
The value for `c1ccc2c(c1)C[n+]1ccc3ccccc3c1-c1c3ccccc3cc[n+]1C2` was 8% (inactive); that for `Nc1cc2c(c[n+](CCCCCCCCCC[n+]3cc4c5ccccc5c(N)cc4c4ccccc43)c3ccccc23)c2ccccc12` was 20% (inactive).
The value for `Cc1ccc(N=C(N)NN=C(c2ccc(Cl)cc2)c2ccc(Cl)cc2)cc1` was 10% (inactive).
The value for `O/N=C(/C[n+]1csc2ccccc21)c1ccccc1` was -6% (inactive); that for `COc1ccc(C2Oc3c(cccc3OC)C=C2[N+](=O)[O-])cc1` (stereo not given) was 20% (inactive).
Take `O=C(O)c1c2c(cc3c1CC1(Cc4cc5c(cc4C1=O)CCC5)C3)CCC2` (stereo not given): the growth inhibition was 67% (inactive).
In the case of `CSc1ncnc2ncn(C3OC(CO)C(O)C3O)c12` (stereo not given) it was -16% (inactive).
The value for `CC1SC(=S)N(c2ccc(Cl)cc2)C1=O` (stereo not given) was 4% (inactive); that for `CCOC(=O)C(C(C)=O)C1=C(Cl)C(=O)c2ccccc2C1=O` (stereo not given) was 94% (active).
The value for `CC(C)(C)c1cc(C(O)(C(F)(F)F)C(F)(F)F)c(S)c(C(O)(C(F)(F)F)C(F)(F)F)c1` was 8% (inactive); that for `O=[N+]([O-])C1C(c2ccccc2)CC=CC1N1CCCC1` (stereo not given) was 2% (inactive); that for `COc1ccc2nc3cc(Cl)ccc3c(NCCNc3c4ccc(Cl)cc4nc4ccc(OC)cc34)c2c1` was 34% (inactive).
As to `CCN(CC)CCNc1nc(N)c2nc(-c3ccccc3)c(-c3ccccc3)nc2n1`, the growth inhibition is -4% (inactive).
The value for `CC(=O)OCC(=O)[C@@]1(O)CC[C@H]2[C@@H]3CCC4=CC(=O)C=C[C@]4(C)[C@@]3(F)[C@@H](O)C[C@@]21C` was -27% (inactive); that for `O=Cc1cc(S(=O)(=O)c2ccc(O)c(C=O)c2)ccc1O` was 12% (inactive); that for `OCc1cccc2c1Oc1ccccc1S2` was 2% (inactive).
The value for `O=C(CCN1CCCC1)c1ccc(Oc2ccc(F)cc2)cc1` was 28% (inactive); that for `Cc1ccccc1N1CCN(c2c3c(nc4ccccc24)CCCCC3)CC1` was -4% (inactive).
In the case of `CNC(Cc1ccccc1)c1ccc(OC)c2ccccc12` (stereo not given) it was 3% (inactive); in that of `CCCCN(CCCC)Cc1ccc(NC(C(=O)c2ccccc2)c2ccccc2)cc1` (stereo not given), -5% (inactive); in that of `CCS(=O)(=O)/C=C(\C#Cc1ccccc1)c1ccccc1`, 9% (inactive).
For `CN(C)c1c([N+](=O)[O-])cc(N2C(=O)C=CC2=O)cc1[N+](=O)[O-]`, the growth inhibition was 81% (active).
The value for `CNC(=N)c1ccc(NC(=N)c2ccc(NC(=O)c3ccc(C(=O)Nc4ccc(C(=N)Nc5ccc(C(=N)NC)cc5)cc4)cc3)cc2)cc1` was 74% (active).
In the case of `O=[N+]([O-])c1ccc(-c2nc3ccc(F)cc3[nH]2)o1`, the growth inhibition is 73% (active).
The value for `CCCCCCC(=O)CC(SCCN)c1ccccc1Cl` (stereo not given) was 9% (inactive).
The value for `O=C(CC(c1ccccc1Cl)C(C(=O)O)c1ccccc1)c1ccccc1` (stereo not given) was 4% (inactive).
In the case of `CC([N+](=O)[O-])C1(O)C(=O)c2cccc3cccc1c23` (stereo not given) it was -7% (inactive); in that of `CC(=O)N(C1=C(Cl)C(=O)c2ccccc2C1=O)c1ccc(Cl)cc1`, 98% (active); in that of `CCOC(=N)CCCSSc1ccc(N=[N+]=[N-])cc1`, 15% (inactive).
